Bioassay records: PubChem, National Center for Advancing Translational Sciences (NCATS)
D1 antagonist = antagonists of human D1 dopamine receptor; P21728; HEK293 TREx D1 cells, calcium flux, dopamine EC80; hits give low values; activity change, negative = inhibition, % at 10 µM; 360,000 tested, 3.2% active; AID 504652; in the data active = activity change below about -30%; note: % is set by controls: 0 for no effect and ±100 for the full control effect
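Using tetracycline-induced force-coupled D1 Hek293 cells and a calcium dye, signals were followed for 180 s after compound, then for 180 s after EC80 dopamine, to detect inhibitors.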
Glioma ERSR ind = induces the endoplasmic reticulum stress response in human glioma cells. Potency, µM, for inactives: at the highest dose activation, actives largely listed as activators. U87-MG GRP78 promoter luciferase reporter, 16 h. 420,000 tested, 0.02% active. AID 602332; active = well fitted activation curve with a large enough effect; note: potency is the fitted concentration of half-maximal effect; series mostly up to about 76 µM; % of control where 0% means no effect; nearly all actives have a fitted effect of over 35% in size
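Stably transfected U87-MG human glioma cells carrying a GRP78-based luminescent sensor were seeded at 1000 cells/well, pin-dosed with compounds and incubated 16 h. Luciferase reagent was then added, and end-point luminescence was read after 10 min at room temperature.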
D1 agonist = activates the human D1 dopamine receptor. P21728. HEK293 T-REx D1 cells, calcium flux, agonist mode. activation, % at 2 µM. 360,000 tested, 1% active; note: 0% is about no effect
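Agonism was scored from calcium flux recorded over 180 s (1 read/s) after pintool compound addition, following a 10-cycle baseline. Cells were inducible force-coupled HEK293 TREx D1, plated overnight at 30 C and loaded with no-wash calcium dye.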
TRHR ag = TRH receptor (human) agonism; P34981; TRHR cells, calcium flux fluo-8, FDSS agonist mode; activation, % at 2 µM; 360,000 tested, 0.18% active; AID 493084; note: 0% is about no effect
Target sequence (P34981 whole entry, looked up): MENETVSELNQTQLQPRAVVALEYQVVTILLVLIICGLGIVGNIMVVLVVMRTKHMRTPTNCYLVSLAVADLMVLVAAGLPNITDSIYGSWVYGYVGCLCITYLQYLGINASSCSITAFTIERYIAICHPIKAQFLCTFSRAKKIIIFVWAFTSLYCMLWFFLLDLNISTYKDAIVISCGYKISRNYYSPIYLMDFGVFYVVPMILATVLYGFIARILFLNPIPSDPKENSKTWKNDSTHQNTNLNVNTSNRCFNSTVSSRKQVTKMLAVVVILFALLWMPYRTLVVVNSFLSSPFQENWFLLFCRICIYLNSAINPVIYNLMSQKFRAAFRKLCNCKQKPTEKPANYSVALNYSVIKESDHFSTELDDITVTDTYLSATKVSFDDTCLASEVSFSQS
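Agonist-mode FDSS calcium read (Ex 480/Em 530, 1 s cycles) in 1536-well TRHR cells with fluo-8 dye, after 10-cycle baseline and 23 nL compound addition; TRH at EC20 (10 nM final) added afterwards for the enhancer phase.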
D1 potentiator = potentiators of human D1 dopamine receptor | potentiation, % at 10 µM | 360,000 tested, 0.036% active | HEK293 TREx D1 cells, calcium flux, dopamine EC20 potentiation | P21728; in the data active = potentiation above about 30%; note: 0% is about no effect
TRHR enhancer = allosterically enhances the human TRH receptor | P34981 | TRHR cells, fluo-8 calcium fluorescence, EC20 TRH enhancement | enhancement, % at 2 µM | 360,000 tested, 0.66% active; in the data active = enhancement above about 30%; note: 0% is about no effect
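Enhancer read-out: after compound pinning and an initial kinetic agonist-mode read, an EC20 of TRH (10 nM final) was injected and fluo-8 calcium signal (Ex 480/Em 530) followed at 1 s/cycle for 100 cycles in TRHR-expressing cells.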
* marks the source's active call; other numbers are inactive results; nt = no result shown. In the library only some 4% were active in any assay of this set; here they are far more common. Cut-off read from the data, not from the text of the source, unless noted: active = activation above about 30%; inactive = the rest.

SMILES	D1 antagonist	Glioma ERSR ind	D1 agonist	TRHR ag	D1 potentiator	TRHR enhancer
CC(=O)Nc1cccc(OC(=O)COc2ccc(Br)cc2)c1	-30.5*	2.4%	11.4	-0.5	-3.2	-8.6
Cc1nn(-c2ccc(F)cc2)c2nc(N)c(C#N)c(-c3ccc(O)c(O)c3)c12	-45.9*	-2.1%	0.3	1.3	-8.8	-7.6
COc1cccc(NC(=O)c2oc3ccccc3c2NC(=O)COc2ccccc2C)c1	2.9	2.9%	1.0	-1.4	3.1	10.9
O=S(=O)(c1ccc(Cl)cc1)N1CCN(C2CCN(Cc3ccccc3)CC2)CC1	5.7	-3.7%	2.1	-0.5	-1.4	15.0
CNCc1c(OCc2ccccc2)ccc2ccccc12	-44.8*	-0.8%	25.3	0.7	-20.1	3.0
Cc1ccc2[nH]c(CSc3nnc(NC(=O)c4ccccc4F)s3)cc(=O)c2c1	-32.0*	-2.9%	0.8	-0.2	-0.2	-0.1
CCCn1nnc(NC(=S)NC(=O)/C=C/c2ccc(Cl)cc2)n1	-0.7	0.3%	1.7	0.1	26.8	-1.1
CCCCc1nc(SCc2ccc([N+](=O)[O-])cc2)n[nH]1	-30.1*	-2.0%	1.2	-0.3	-0.9	-3.0
CCN(CC)S(=O)(=O)c1ccc2oc(SCc3ccc(F)cc3)nc2c1	-35.7*	3.9%	28.8	-1.7	-8.1	-1.3
COc1cc(OC)cc(C(=O)Nc2ccc(S(=O)(=O)Nc3cnc4ccccc4n3)cc2)c1	nt	-4.3%	nt	nt	nt	nt
NS(=O)(=O)c1ccc(CCNCc2cc(Br)ccc2OCc2ccccc2)cc1	-34.1*	-5.3%	34.2*	0.2	-0.8	-2.8
O=C(C[n+]1cccc(CNC(=O)c2ccc(OC(F)F)cc2)c1)Nc1ccc(SC(F)F)cc1	-9.9	-0.8%	-0.3	1.4	-9.2	0.3
COc1cc(NC(=O)Cn2c(=O)n(-c3ccccc3)c(=O)c3c4c(sc32)CCCC4)cc(OC)c1	3.1	-3.6%	1.3	0.0	2.1	5.5
Cn1cc(CN2CCCC(CO)(Cc3cccc(Cl)c3)C2)cn1 (stereo unspecified)	4.6	-3.9%	-0.3	-0.7	-4.5	-5.0
CCN(CC)S(=O)(=O)c1ccc(C(C)NC(=O)C2CCCN2C(=O)c2cccs2)cc1 (stereo unspecified)	21.7	-4.3%	-0.7	-0.7	-2.4	-5.1
CCOC(=O)c1nnn2c1nc(N1CCN(C)CC1)c1ccccc12	-23.0	-4.6%	1.8	-1.1	4.3	-3.8
O=[N+]([O-])c1ccccc1S(=O)(=O)N1CCN(C2CCN(Cc3ccccc3)CC2)CC1	-8.4	-0.7%	0.8	1.4	-1.6	31.1*
COc1ccc(CN2CC(C(=O)NCCc3ccc(C)cc3)CC2=O)cc1 (stereo unspecified)	-47.4*	-3.4%	0.4	0.4	-1.6	-1.2
N#CN1CCC(NS(=O)(=O)c2ccc(F)cc2)CC1	-6.9	nt	-0.6	1.3	8.1	3.7
OCC1(CCc2ccccc2)CCN(Cc2cc(F)ccc2-n2cccn2)CC1	-31.5*	-0.6%	1.4	-0.3	-6.2	-8.2
CCN1CCN(Cc2ccc(OCc3ccccc3)cc2)CC1	-12.7	-5.2%	37.8*	0.0	-6.2	5.1
Cc1ccc2c(c1)Cc1c(nc(-c3ccc(F)cc3)nc1SCC(=O)N1CCCCC1)O2	0.4	-4.6%	0.2	1.1	-2.1	32.6*
COc1ccc(CCC(=O)O)cc1	nt	-3.5%	nt	nt	nt	nt
CC(C)[C@H]1C(=O)Nc2ccccc2N1C(=O)N[C@@H](Cc1ccccc1)C(=O)N[C@@H](Cc1ccccc1)C(=O)O	-31.3*	-0.5%	0.2	-0.2	0.0	3.1
COc1ccc(N2CC(C(=O)NC3CCSC3=O)CC2=O)cc1 (stereo unspecified)	-12.8	-1.2%	5.2	-0.1	-8.4	-13.5
CCC(=O)N1N=C(c2ccc(C)cc2)CC1c1ccco1 (stereo unspecified)	-37.2*	2.3%	3.3	-2.4	-3.1	2.9
COc1ccc(NC(=O)c2ccco2)cc1NC(=O)c1ccc(OC(C)C)cc1	-10.5	-1.4%	2.8	-0.8	-7.0	42.9*
CCCn1c(O)c2ccc(C(=O)N=NC(=O)c3cccnc3)cc2c1O	-24.5	-0.2%	1.1	0.8	1.2	-0.2
COc1ccc(Cl)cc1NC(=O)Cn1ccn(-c2cc(C)cc(C)c2)c(=O)c1=O	5.4	2.2%	6.7	-0.2	-3.9	-5.2
